Experimental findings from PubChem BioAssay (NCI) are described below.

The panel holds about 83,000 compounds, 20% with a hit somewhere; the sample as a whole holds those more often.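 Note: values are percent growth. 100 is the growth of untreated cells, values between 100 and 0 indicate rising inhibition; between -100 and 0 indicates cell death.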 Values without a mark were called inactive. Active and inactive are the calls of the source. How the source made its calls: active means growth percent below 10; inactive means the rest.

The first assay deals with SK-MEL-2 melanoma. The experiment in a line: NCI-60 one-dose screen, 48 h (100 = growth as untreated, 0 = no growth, -100 = all killed). The note with it: 10 µM.
As to `COc1ccc(C2c3sc4ccc(C)cc4c3Oc3nc(N)nc(N)c32)cc1` (stereo not drawn), the growth is 96%.
As for `Cc1cc(N=C2NC(=O)S/C2=C\c2ccc(F)cc2)n[nH]1`, the growth is 11%.
For `Cn1cc(-c2nnc(N)nc2-c2c[nH]c3ccccc23)c2cc(Br)cnc21`, the growth is 46.2%.
Turning to `O=C(CC(=O)Nc1ccc(Oc2ncnc3scc(Nc4n[nH]c(=S)s4)c23)cc1)Nc1ccc(Cl)cc1`, the growth is 98.3%.
For the compound `O=C1NC2C=CC=CC2/C1=C1/SC(=S)N(C2CC(=O)N(c3ccc(Br)cc3)C2=O)C1=O` (stereo not drawn), the growth was 107%.
In the case of `CC1(C)CC(=O)C2=C(C1)N(Cc1ccc(C(=O)O)cc1)C1=C(C(=O)CC(C)(C)C1)C2c1ccc(Cl)cc1`, the growth is 97.6%.
The same measure, in the same setting: then `Cc1ccc2c(c1)C(=O)/C(=C/c1ccc([N+](=O)[O-])cc1)S2`, with 101%; and `O=C(Nc1ccc(OCc2ccc(Cl)cc2)cc1)Nc1ccc(Cl)c(C(F)(F)F)c1`, with -30% (active); and `Cn1cc(-c2nc(N)nnc2-c2c[nH]c3ccccc23)c2cc(Br)cnc21`, with 24.7%.
Consider `O=C(CSc1nc2ccccc2c(=O)n1-c1ccc(Cl)cc1)Nc1ccc(-c2nc3ccccc3[nH]2)cc1`, for which the growth was 82.1%.
Consider `Cc1ccc2c(c1)C(=O)/C(=C/c1c[nH]c3ccccc13)S2`, for which the growth was 99.7%.
On the same count and under the same terms, then `COc1cccc(O)c1/C=C1\SCc2cc3c(OC)cccc3[o+]c21`, with 110%; and `COc1cc(C2CC(c3ccc(Oc4ccc(Cl)cc4)cc3)=NN2c2nc(-c3ccc(Cl)cc3)c(C#N)c(N3CCOCC3)n2)cc(OC)c1OC` (stereo not drawn), with 106%; and `O=C(Nc1ccc(OCC(=O)c2ccc(Cl)cc2)cc1)Nc1ccc(Cl)c(C(F)(F)F)c1`, with -35.4% (active).
The same measure, in the same setting: then `Cc1ccc2sc3c(c2c1)Oc1nc[nH]c(=O)c1C3c1cccc(F)c1` (stereo not drawn), with 102%; and `Cc1cc(N=C2NC(=O)/C(=C/c3cc(C(C)(C)C)c(O)c(C(C)(C)C)c3)S2)n[nH]1`, with -27.6% (active); and `COc1ccc(C2c3sc4ccc(C)cc4c3Oc3nc[nH]c(=O)c32)cc1` (stereo not drawn), with 68.8%.
Take `COc1cccc(C(=O)CSc2nc(-c3ccc(OCc4ccccc4)c(OC)c3)c(C#N)c(=O)[nH]2)c1`: the growth was 91.7%.
The same measure, in the same setting: then `Cc1ccc(COc2ccc(NC(=O)Nc3ccc(Cl)c(C(F)(F)F)c3)cc2)cc1`, with 85.3%.
Regarding `CC(C)(C)c1cc(/C=C2\S/C(=N/c3ncn[nH]3)NC2=O)cc(C(C)(C)C)c1O`, the growth is -7.9% (active).
As to `Cn1cc(/C=C(/SS/C(=C/c2cn(C)c3cccc(C(=O)O)c23)C(=O)O)C(=O)O)c2c(C(=O)O)cccc21`, the growth was 106%.
For `COc1ccc(C(=O)COc2ccc(NC(=O)Nc3ccccc3)cc2)cc1`, the growth is 80.8%.
Regarding `CCn1c(SCC(=O)Nc2ccc(-c3nc4ccccc4[nH]3)cc2)nc2ccccc2c1=O`, the growth was -79.4% (active).
`O=C(Nc1ccc(OCc2ccc(F)cc2)cc1)Nc1ccc(Cl)c(C(F)(F)F)c1`: the growth was -34.7% (active).
Consider `O=C(CC(=O)Nc1ccc(Oc2ncnc3scc(Nc4n[nH]c(=S)s4)c23)cc1)Nc1ccc(Br)cc1`, for which the growth is 98.8%.
Still for that read-out and setting: then `COc1ccc(C(=O)COc2ccc(NC(=O)Nc3ccc(Cl)c(C(F)(F)F)c3)cc2)cc1`, with -6.77% (active); and `O=C(Nc1ccc(Oc2ncnc3scc(Nc4n[nH]c(=S)s4)c23)cc1)C1(C(=O)Nc2cccc(C(F)(F)F)c2)CC1`, with 113%.
As to `O=C1NC(=S)S/C1=C\c1cn(-c2ccccc2)nc1-c1ccc([N+](=O)[O-])cc1`, the growth was -29.2% (active).
As to `O=C(CSc1nc2ccccc2c(=O)n1-c1ccc(Cl)cc1)Nc1ccc(-c2nc3ccc([N+](=O)[O-])cc3[nH]2)cc1`, the growth was 34.4%.

For another assay, the system named is EKVX NSCLC. Described as above. As to conditions: 10 µM.
`COc1ccc(C2c3sc4ccc(C)cc4c3Oc3nc(N)nc(N)c32)cc1` (stereo not drawn): the growth was 76.4%.
In the case of `Cc1cc(N=C2NC(=O)S/C2=C\c2ccc(F)cc2)n[nH]1`, the growth was 15.2%.
In the case of `Cn1cc(-c2nnc(N)nc2-c2c[nH]c3ccccc23)c2cc(Br)cnc21`, the growth is 46.6%.
Still for that read-out and setting: under `O=C(CC(=O)Nc1ccc(Oc2ncnc3scc(Nc4n[nH]c(=S)s4)c23)cc1)Nc1ccc(Cl)cc1` stands 75.6%.
With `O=C1NC2C=CC=CC2/C1=C1/SC(=S)N(C2CC(=O)N(c3ccc(Br)cc3)C2=O)C1=O` (stereo not drawn), the growth was 92.6%.
With `CC1(C)CC(=O)C2=C(C1)N(Cc1ccc(C(=O)O)cc1)C1=C(C(=O)CC(C)(C)C1)C2c1ccc(Cl)cc1`, the growth was 97.5%.
Consider `Cc1ccc2c(c1)C(=O)/C(=C/c1ccc([N+](=O)[O-])cc1)S2`, for which the growth was 91.6%.
As for `O=C(Nc1ccc(OCc2ccc(Cl)cc2)cc1)Nc1ccc(Cl)c(C(F)(F)F)c1`, the growth was 2.59% (active).
Consider `Cn1cc(-c2nc(N)nnc2-c2c[nH]c3ccccc23)c2cc(Br)cnc21`, for which the growth was 29.8%.
As to `O=C(CSc1nc2ccccc2c(=O)n1-c1ccc(Cl)cc1)Nc1ccc(-c2nc3ccccc3[nH]2)cc1`, the growth is 27.4%.
Regarding `Cc1ccc2c(c1)C(=O)/C(=C/c1c[nH]c3ccccc13)S2`, the growth is 50.8%.
As for `COc1cccc(O)c1/C=C1\SCc2cc3c(OC)cccc3[o+]c21`, the growth was 105%.
Still for that read-out and setting: under `COc1cc(C2CC(c3ccc(Oc4ccc(Cl)cc4)cc3)=NN2c2nc(-c3ccc(Cl)cc3)c(C#N)c(N3CCOCC3)n2)cc(OC)c1OC` (stereo not drawn) stands 94.5%; under `O=C(Nc1ccc(OCC(=O)c2ccc(Cl)cc2)cc1)Nc1ccc(Cl)c(C(F)(F)F)c1`, 16.9%.
For the compound `Cc1ccc2sc3c(c2c1)Oc1nc[nH]c(=O)c1C3c1cccc(F)c1` (stereo not drawn), the growth is 87.9%.
Take `Cc1cc(N=C2NC(=O)/C(=C/c3cc(C(C)(C)C)c(O)c(C(C)(C)C)c3)S2)n[nH]1`: the growth is 2.77% (active).
`COc1ccc(C2c3sc4ccc(C)cc4c3Oc3nc[nH]c(=O)c32)cc1` (stereo not drawn): the growth is 92.7%.
The same measure, in the same setting: then `COc1cccc(C(=O)CSc2nc(-c3ccc(OCc4ccccc4)c(OC)c3)c(C#N)c(=O)[nH]2)c1`, with 97.1%; and `Cc1ccc(COc2ccc(NC(=O)Nc3ccc(Cl)c(C(F)(F)F)c3)cc2)cc1`, with 63.1%; and `CC(C)(C)c1cc(/C=C2\S/C(=N/c3ncn[nH]3)NC2=O)cc(C(C)(C)C)c1O`, with 12.3%.
With `Cn1cc(/C=C(/SS/C(=C/c2cn(C)c3cccc(C(=O)O)c23)C(=O)O)C(=O)O)c2c(C(=O)O)cccc21`, the growth was 98.2%.
Same read-out and setting: under `COc1ccc(C(=O)COc2ccc(NC(=O)Nc3ccccc3)cc2)cc1` stands 82.7%; under `CCn1c(SCC(=O)Nc2ccc(-c3nc4ccccc4[nH]3)cc2)nc2ccccc2c1=O`, -42.5% (active).
With `O=C(Nc1ccc(OCc2ccc(F)cc2)cc1)Nc1ccc(Cl)c(C(F)(F)F)c1`, the growth was 8.3% (active).
Regarding `O=C(CC(=O)Nc1ccc(Oc2ncnc3scc(Nc4n[nH]c(=S)s4)c23)cc1)Nc1ccc(Br)cc1`, the growth is 101%.
In the case of `COc1ccc(C(=O)COc2ccc(NC(=O)Nc3ccc(Cl)c(C(F)(F)F)c3)cc2)cc1`, the growth is 10.3%.
With `O=C(Nc1ccc(Oc2ncnc3scc(Nc4n[nH]c(=S)s4)c23)cc1)C1(C(=O)Nc2cccc(C(F)(F)F)c2)CC1`, the growth was 97.1%.
As for `O=C1NC(=S)S/C1=C\c1cn(-c2ccccc2)nc1-c1ccc([N+](=O)[O-])cc1`, the growth was 9.43% (active).
On the same count and under the same terms, under `O=C(CSc1nc2ccccc2c(=O)n1-c1ccc(Cl)cc1)Nc1ccc(-c2nc3ccc([N+](=O)[O-])cc3[nH]2)cc1` stands 35.9%.
